For 1 sequence, binding signal results are on record in article PMC7862700, “An all-to-all approach to the identification of sequence-specific readers for epigenetic DNA modifications on cytosine”.

What all share (experiment): DAPPL (digital affinity profiling via proximity ligation, sequencing); 10 mM Tris-HCl pH 7.5, 50 mM NaCl, 1 mM DTT, 4% glycerol, room temperature, 30 min; GST-TFs on glutathione beads, 16-mer random dsDNA library, 0.1% formaldehyde crosslink after washing; high values mean tight binding
For assay [1], the target named is T1, FLI1 (Homo sapiens, UniProt Q01543 1-452).
T1 sequence: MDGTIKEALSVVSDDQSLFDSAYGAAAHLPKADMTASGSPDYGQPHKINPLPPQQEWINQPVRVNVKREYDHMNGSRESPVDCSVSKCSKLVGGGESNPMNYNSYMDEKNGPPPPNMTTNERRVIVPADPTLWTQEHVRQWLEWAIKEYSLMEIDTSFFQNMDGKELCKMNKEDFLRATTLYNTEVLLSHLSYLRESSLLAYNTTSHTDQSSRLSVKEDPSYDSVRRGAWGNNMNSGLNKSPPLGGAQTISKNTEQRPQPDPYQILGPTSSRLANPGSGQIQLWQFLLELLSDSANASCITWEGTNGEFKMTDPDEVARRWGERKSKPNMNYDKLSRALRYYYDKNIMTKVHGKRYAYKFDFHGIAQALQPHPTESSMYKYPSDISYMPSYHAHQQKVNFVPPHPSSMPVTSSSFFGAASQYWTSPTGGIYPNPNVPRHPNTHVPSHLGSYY
Conditions: protein: recombinant; tags: N-terminal GST; dsDNA, one strand shown. The gist of the method:
(§1)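 Human transcription factors were made in yeast as GST fusions, captured on glutathione beads and barcoded with DNA. With a tag-only sample included, the pool was incubated with 200 nmole of a random double-stranded 16-mer DNA library in Tris/NaCl/DTT/glycerol buffer at room temperature for 30 min, then crosslinked with 0.1% formaldehyde after washing, ligated by proximity, amplified and sequenced. For binding signal, each hexamer's read frequency for a factor is divided by its frequency for the tag-only sample.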

The target in assay [2] is T2, ELK1 (Homo sapiens, UniProt P19419 1-428).
T2 sequence: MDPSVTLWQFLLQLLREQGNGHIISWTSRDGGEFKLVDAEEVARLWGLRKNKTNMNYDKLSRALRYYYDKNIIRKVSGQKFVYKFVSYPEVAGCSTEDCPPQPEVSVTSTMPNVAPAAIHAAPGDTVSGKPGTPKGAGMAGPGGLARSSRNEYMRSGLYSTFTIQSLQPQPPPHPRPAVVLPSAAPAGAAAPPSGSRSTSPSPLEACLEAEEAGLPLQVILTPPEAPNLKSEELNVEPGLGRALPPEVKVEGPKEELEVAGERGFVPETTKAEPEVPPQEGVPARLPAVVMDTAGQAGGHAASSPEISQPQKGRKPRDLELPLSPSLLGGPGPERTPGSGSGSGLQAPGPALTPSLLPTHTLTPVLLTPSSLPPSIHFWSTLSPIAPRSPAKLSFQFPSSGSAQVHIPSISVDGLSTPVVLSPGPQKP
The note with it: protein: recombinant; tags: N-terminal GST; dsDNA, one strand shown. The gist of the method:
as §1

The target in assay [3] is T3, GABPA (Homo sapiens, UniProt Q06546 1-454).
T3 sequence: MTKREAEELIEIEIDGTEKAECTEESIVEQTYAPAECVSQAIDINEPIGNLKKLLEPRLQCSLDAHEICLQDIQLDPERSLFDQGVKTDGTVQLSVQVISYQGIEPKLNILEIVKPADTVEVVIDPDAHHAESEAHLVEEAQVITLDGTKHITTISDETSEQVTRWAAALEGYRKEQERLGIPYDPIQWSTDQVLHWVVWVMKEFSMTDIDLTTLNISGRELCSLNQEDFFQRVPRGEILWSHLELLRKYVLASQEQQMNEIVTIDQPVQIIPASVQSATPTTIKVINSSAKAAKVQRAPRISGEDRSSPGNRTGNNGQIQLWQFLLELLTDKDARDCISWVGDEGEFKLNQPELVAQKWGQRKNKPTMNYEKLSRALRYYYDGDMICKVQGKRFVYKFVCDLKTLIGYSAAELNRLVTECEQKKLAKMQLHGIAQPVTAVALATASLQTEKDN
The note with it: protein: recombinant; tags: N-terminal GST; dsDNA, one strand shown. The gist of the method:
as §1

Assay [4] has as its target T4, ERG (Homo sapiens, UniProt P11308 1-479).
T4 sequence: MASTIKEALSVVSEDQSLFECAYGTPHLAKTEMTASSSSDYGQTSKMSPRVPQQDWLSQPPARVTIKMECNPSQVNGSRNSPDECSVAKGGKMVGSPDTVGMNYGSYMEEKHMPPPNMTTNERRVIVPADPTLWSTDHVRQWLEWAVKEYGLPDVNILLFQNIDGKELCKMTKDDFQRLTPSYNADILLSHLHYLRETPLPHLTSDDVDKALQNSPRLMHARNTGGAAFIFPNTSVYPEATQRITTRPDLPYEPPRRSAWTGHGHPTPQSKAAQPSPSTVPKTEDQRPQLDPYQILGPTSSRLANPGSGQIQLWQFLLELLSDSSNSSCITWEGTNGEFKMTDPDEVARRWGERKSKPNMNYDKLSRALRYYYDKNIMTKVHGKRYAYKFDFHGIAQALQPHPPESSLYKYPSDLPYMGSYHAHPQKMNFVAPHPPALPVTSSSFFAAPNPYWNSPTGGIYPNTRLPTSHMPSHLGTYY
The note with it: protein: recombinant; tags: N-terminal GST; dsDNA, one strand shown. In a few lines:
as §1

Assay [5] has as its target ELF1 (Homo sapiens, UniProt P32519 1-619). Conditions: protein: recombinant; tags: N-terminal GST; dsDNA, one strand shown. In a few lines: as §1
The target of assay [6] is T5, EHF (Homo sapiens, UniProt Q9NZC4 1-300).
T5 sequence: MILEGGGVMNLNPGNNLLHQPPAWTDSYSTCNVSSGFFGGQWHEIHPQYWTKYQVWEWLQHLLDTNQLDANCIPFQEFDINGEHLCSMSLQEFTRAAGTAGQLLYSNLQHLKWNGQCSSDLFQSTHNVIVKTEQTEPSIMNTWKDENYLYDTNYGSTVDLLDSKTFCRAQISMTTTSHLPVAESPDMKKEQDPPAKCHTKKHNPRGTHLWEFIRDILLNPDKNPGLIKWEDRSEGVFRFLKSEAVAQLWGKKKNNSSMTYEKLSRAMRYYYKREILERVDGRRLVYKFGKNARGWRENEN
The note with it: protein: recombinant; tags: N-terminal GST; dsDNA, one strand shown. The gist of the method:
as §1

The target in assay [7] is SPI1 (Homo sapiens, UniProt P17947 1-270). Conditions: protein: recombinant; tags: N-terminal GST; dsDNA, one strand shown. The gist of the method:
as §1

The target of assay [8] is SPIB (Homo sapiens, UniProt Q01892 1-262). Conditions: protein: recombinant; tags: N-terminal GST; dsDNA, one strand shown. In a few lines: as §1
Sequence of SPIB (Q01892 whole entry): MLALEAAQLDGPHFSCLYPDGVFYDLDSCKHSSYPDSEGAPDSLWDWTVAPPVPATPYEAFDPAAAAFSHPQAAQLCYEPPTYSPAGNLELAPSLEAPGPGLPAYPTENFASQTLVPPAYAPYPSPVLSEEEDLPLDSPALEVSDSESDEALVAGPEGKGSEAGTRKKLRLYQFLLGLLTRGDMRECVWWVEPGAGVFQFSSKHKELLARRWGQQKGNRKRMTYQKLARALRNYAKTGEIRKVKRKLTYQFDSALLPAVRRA
In assay [9] the target is T6, ELK3 (Homo sapiens, UniProt P41970 1-407).
T6 sequence: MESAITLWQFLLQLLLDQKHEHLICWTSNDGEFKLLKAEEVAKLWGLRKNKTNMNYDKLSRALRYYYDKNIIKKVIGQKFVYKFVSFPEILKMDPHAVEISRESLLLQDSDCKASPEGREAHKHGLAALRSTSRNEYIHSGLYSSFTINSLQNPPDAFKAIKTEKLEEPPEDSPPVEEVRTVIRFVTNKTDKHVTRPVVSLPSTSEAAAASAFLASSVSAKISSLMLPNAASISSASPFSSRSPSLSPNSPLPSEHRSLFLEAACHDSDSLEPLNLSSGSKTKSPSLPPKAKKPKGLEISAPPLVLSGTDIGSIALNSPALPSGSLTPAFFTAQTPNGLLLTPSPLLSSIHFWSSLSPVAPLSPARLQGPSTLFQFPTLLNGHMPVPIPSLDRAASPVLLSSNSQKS
Conditions: protein: recombinant; tags: N-terminal GST; dsDNA, one strand shown. The gist of the method: as §1

The target of assay [10] is T7, FEV (Homo sapiens, UniProt Q99581 1-238).
T7 sequence: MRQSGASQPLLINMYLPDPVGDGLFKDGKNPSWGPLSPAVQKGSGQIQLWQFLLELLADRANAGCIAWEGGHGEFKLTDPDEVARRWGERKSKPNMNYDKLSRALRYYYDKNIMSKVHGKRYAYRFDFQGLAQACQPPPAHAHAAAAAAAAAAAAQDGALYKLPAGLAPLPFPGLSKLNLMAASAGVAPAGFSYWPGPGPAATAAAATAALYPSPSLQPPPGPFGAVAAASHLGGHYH
The note with it: protein: recombinant; tags: N-terminal GST; dsDNA, one strand shown. In a few lines:
as §1

In assay [11] the target is ETV5 (Homo sapiens, UniProt P41161 1-510). The note with it: protein: recombinant; tags: N-terminal GST; dsDNA, one strand shown. The gist of the method: as §1
Sequence of ETV5 (P41161 whole entry): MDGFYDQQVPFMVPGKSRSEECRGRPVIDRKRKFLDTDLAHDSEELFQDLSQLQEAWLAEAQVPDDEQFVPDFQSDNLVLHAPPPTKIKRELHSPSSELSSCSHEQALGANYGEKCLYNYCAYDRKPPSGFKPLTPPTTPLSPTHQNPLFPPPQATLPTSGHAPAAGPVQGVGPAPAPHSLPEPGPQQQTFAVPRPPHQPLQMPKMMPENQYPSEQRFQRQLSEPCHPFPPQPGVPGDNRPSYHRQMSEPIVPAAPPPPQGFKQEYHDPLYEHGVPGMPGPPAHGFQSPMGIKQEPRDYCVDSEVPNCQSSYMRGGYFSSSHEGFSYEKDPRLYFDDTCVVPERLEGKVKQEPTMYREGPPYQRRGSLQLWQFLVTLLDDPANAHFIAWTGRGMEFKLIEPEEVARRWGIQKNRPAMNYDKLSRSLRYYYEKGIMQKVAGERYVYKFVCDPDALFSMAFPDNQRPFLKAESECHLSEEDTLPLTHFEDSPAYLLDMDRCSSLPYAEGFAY
Assay [12] deals with HSF1 (Homo sapiens, UniProt Q00613 1-529). Conditions: protein: recombinant; tags: N-terminal GST; chain copies: 3; dsDNA, one strand shown. The gist of the method: as §1
Sequence of HSF1 (Q00613 whole entry): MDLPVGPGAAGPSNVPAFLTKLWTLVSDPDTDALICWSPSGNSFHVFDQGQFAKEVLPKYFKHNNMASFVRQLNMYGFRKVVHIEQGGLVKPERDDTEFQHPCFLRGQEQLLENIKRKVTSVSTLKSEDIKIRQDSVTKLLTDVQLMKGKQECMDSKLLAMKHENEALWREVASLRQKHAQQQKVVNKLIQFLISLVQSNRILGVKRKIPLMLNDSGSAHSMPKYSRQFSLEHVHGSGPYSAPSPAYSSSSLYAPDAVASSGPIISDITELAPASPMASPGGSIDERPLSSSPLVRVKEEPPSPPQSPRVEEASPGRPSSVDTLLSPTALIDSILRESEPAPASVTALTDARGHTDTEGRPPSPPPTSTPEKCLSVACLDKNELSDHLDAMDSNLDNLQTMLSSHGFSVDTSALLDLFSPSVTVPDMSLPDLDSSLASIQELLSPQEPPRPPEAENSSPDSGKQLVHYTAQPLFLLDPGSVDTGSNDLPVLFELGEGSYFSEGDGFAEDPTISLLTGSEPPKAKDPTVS
Assay [13] deals with T8, SPIC (Homo sapiens, UniProt Q8N5J4 1-248).
T8 sequence: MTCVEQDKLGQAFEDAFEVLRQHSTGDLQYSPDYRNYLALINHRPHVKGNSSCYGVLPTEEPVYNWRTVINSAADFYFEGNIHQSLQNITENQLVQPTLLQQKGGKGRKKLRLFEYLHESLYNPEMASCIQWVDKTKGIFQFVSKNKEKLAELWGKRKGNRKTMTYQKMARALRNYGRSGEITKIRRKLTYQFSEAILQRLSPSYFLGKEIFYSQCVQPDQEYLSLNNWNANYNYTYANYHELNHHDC
Conditions: protein: recombinant; tags: N-terminal GST; dsDNA, one strand shown. The gist of the method:
as §1

In assay [14] the target is ELF4 (Homo sapiens, UniProt Q99607 1-663). The note with it: protein: recombinant; tags: N-terminal GST; dsDNA, one strand shown. In a few lines: as §1
Sequence of ELF4 (Q99607 whole entry): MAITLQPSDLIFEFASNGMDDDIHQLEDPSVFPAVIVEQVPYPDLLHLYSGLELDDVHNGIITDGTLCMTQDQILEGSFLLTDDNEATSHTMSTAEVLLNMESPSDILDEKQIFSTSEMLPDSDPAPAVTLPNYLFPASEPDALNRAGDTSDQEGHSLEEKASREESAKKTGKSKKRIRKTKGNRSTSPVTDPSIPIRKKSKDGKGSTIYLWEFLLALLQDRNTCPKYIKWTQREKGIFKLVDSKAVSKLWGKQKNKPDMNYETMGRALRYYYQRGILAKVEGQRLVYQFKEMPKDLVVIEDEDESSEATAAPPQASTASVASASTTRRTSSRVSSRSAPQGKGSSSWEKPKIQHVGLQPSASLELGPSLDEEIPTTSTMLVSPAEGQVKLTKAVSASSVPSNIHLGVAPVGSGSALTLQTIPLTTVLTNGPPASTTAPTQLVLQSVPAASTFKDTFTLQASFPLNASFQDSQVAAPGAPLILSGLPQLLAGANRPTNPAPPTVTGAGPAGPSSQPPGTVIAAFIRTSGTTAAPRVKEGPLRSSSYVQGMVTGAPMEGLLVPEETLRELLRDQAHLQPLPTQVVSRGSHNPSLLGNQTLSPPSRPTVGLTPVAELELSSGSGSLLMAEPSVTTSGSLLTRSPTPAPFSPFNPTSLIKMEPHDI
Assay [15] concerns the target T9, ELK4 (Homo sapiens, UniProt P28324-2 1-405).
T9 sequence: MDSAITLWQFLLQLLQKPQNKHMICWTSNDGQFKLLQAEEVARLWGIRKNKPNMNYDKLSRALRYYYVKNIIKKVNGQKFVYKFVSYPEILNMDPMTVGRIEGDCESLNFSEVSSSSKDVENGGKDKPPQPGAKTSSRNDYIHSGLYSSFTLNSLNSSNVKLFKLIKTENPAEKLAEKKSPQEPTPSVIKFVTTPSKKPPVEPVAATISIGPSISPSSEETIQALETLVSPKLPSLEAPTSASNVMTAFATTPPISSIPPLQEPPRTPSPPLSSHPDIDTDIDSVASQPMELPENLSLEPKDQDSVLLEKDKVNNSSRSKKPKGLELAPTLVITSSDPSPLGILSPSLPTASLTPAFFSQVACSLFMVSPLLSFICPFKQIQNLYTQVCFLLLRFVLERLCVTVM
Conditions: protein: recombinant; tags: N-terminal GST; dsDNA, one strand shown. The gist of the method: as §1

Assay [16] deals with T10, ETV2 (Homo sapiens, UniProt O00321 1-342).
T10 sequence: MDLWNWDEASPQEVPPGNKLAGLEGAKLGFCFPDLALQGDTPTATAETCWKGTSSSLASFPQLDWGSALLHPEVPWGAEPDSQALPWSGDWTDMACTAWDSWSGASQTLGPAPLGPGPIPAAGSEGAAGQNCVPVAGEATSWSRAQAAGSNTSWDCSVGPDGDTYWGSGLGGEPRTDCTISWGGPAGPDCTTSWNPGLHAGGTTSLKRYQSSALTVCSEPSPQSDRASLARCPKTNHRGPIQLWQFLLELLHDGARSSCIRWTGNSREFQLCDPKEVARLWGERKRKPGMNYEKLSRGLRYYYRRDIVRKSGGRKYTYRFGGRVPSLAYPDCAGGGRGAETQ
The note with it: protein: recombinant; tags: N-terminal GST; dsDNA, one strand shown. In a few lines:
as §1

The target in assay [17] is T11, ELF3 (Homo sapiens, UniProt P78545 1-371).
T11 sequence: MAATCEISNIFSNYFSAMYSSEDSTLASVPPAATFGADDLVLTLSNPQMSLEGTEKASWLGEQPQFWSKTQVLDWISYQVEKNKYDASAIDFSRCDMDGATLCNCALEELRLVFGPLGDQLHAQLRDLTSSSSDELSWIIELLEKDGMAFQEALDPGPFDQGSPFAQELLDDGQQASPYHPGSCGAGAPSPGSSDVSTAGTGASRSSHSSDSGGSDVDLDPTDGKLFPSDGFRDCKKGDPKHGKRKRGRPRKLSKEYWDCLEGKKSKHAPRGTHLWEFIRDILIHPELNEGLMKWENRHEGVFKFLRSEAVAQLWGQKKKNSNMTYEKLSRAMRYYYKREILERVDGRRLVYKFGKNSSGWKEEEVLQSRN
Conditions: protein: recombinant; tags: N-terminal GST; dsDNA, one strand shown. The gist of the method:
as §1

Assay [18] deals with ETV1 (Homo sapiens, UniProt P50549 1-477). The note with it: protein: recombinant; tags: N-terminal GST; dsDNA, one strand shown. The gist of the method: as §1
Sequence of ETV1 (P50549 whole entry): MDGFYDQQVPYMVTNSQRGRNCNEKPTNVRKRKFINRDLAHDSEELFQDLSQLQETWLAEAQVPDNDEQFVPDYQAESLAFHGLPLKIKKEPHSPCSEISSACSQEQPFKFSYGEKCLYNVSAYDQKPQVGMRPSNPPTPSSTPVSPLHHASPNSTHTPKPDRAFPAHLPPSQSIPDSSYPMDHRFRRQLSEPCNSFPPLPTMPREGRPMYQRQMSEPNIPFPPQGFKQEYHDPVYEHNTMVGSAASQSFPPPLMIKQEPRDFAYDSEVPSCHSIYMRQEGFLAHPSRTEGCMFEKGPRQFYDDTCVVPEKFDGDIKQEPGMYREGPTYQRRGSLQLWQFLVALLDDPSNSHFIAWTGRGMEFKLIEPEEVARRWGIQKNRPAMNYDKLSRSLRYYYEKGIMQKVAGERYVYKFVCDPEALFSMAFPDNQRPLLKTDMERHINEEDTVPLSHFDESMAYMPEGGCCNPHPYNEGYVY

Sequence of ELF1 (P32519 whole entry): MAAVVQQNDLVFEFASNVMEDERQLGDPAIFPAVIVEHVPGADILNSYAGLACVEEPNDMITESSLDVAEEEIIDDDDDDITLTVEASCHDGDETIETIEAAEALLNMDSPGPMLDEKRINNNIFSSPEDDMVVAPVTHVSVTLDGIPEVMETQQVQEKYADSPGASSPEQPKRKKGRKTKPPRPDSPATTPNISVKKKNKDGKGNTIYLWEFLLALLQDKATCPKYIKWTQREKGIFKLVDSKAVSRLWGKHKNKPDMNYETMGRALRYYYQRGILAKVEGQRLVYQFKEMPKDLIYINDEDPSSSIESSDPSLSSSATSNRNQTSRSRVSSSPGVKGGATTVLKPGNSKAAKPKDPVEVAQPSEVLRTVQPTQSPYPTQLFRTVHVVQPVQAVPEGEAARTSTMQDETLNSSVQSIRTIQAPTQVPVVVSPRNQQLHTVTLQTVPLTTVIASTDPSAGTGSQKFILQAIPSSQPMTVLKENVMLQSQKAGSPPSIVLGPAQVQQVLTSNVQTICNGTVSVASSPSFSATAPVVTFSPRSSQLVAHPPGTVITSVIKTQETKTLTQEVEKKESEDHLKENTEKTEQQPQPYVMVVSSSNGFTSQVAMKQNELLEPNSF

Take ACCGTC: the binding signal is 1.25 fold enrichment (6-mer frequency, TF over GST control) in [1]; 1.21 fold enrichment (6-mer frequency, TF over GST control) in assay [2]; 1.26 fold enrichment (6-mer frequency, TF over GST control) in assay [3]; 1.15 fold enrichment (6-mer frequency, TF over GST control) in assay [4]; 1.19 fold enrichment (6-mer frequency, TF over GST control) in [5]; 1.07 fold enrichment (6-mer frequency, TF over GST control) in assay [6]. The binding signal in [7] is 1.18 fold enrichment (6-mer frequency, TF over GST control); in assay [8] it was 1.09 fold enrichment (6-mer frequency, TF over GST control); in assay [9], 1.22 fold enrichment (6-mer frequency, TF over GST control); in assay [10] it was 1.17 fold enrichment (6-mer frequency, TF over GST control); in assay [11] it was 1.12 fold enrichment (6-mer frequency, TF over GST control); in assay [12] it was 1.13 fold enrichment (6-mer frequency, TF over GST control). For the same sequence, the binding signal in assay [13] was 1.2 fold enrichment (6-mer frequency, TF over GST control); in assay [14] it was 1.17 fold enrichment (6-mer frequency, TF over GST control); in assay [15], 1.17 fold enrichment (6-mer frequency, TF over GST control); in assay [16] it was 1.29 fold enrichment (6-mer frequency, TF over GST control); in [17], 1.15 fold enrichment (6-mer frequency, TF over GST control); in [18], 1.19 fold enrichment (6-mer frequency, TF over GST control).
